# In PMC7862700, “An all-to-all approach to the identification of sequence-specific readers for epigenetic DNA modifications on cytosine”:
# What was measured:
# Assay in all cases: DAPPL (digital affinity profiling via proximity ligation, sequencing); 10 mM Tris-HCl pH 7.5, 50 mM NaCl, 1 mM DTT, 4% glycerol, room temperature, 30 min; GST-TFs on glutathione beads, 16-mer random dsDNA library, 0.1% formaldehyde crosslink after washing; high values mean tight binding
# Details in all cases: protein: recombinant; tags: N-terminal GST; dsDNA, one strand shown
# ELK4 = molecular target: T1, ELK4 (Homo sapiens, UniProt P28324-2 1-405)
# T1 sequence: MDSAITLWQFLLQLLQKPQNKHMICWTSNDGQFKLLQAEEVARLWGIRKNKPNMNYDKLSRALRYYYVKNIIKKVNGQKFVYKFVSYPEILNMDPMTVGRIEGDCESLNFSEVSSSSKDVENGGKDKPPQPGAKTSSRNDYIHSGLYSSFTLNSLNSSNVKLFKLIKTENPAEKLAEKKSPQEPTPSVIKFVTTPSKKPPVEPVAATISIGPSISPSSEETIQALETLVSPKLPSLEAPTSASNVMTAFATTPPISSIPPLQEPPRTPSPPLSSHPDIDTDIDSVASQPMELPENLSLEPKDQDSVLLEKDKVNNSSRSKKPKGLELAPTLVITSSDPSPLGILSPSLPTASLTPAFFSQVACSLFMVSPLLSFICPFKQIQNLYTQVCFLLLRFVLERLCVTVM
# In short: (§1)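 Binding signal is each hexamer's read frequency for a factor divided by its frequency in the tag-only sample. The factors were GST-fused human transcription factors from yeast, captured on glutathione beads, DNA-barcoded and pooled with that sample. Pools were incubated with 200 nmole of a random double-stranded 16-mer DNA library in Tris/NaCl/DTT/glycerol buffer at room temperature for 30 min, then washed, crosslinked with 0.1% formaldehyde, proximity-ligated with BsaI/T4 ligase (1 h, 37 °C), PCR-amplified and sequenced on an Illumina NextSeq500.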
# ELF3 = molecular target: T2, ELF3 (Homo sapiens, UniProt P78545 1-371)
# T2 sequence: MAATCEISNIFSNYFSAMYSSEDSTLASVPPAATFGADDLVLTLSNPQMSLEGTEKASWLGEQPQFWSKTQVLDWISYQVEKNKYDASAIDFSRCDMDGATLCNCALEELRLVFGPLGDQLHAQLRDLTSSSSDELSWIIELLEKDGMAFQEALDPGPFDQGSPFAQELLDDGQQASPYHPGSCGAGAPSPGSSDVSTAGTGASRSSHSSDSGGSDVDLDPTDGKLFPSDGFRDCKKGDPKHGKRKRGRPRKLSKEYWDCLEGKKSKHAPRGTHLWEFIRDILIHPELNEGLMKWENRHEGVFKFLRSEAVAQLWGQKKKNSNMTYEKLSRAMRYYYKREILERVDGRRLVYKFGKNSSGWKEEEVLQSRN
# In short: as §1
# ETV1 = ETV1 (Homo sapiens, UniProt P50549 1-477)
# In short: as §1
# ERF = molecular target: T3, ERF (Homo sapiens, UniProt P50548 1-548)
# T3 sequence: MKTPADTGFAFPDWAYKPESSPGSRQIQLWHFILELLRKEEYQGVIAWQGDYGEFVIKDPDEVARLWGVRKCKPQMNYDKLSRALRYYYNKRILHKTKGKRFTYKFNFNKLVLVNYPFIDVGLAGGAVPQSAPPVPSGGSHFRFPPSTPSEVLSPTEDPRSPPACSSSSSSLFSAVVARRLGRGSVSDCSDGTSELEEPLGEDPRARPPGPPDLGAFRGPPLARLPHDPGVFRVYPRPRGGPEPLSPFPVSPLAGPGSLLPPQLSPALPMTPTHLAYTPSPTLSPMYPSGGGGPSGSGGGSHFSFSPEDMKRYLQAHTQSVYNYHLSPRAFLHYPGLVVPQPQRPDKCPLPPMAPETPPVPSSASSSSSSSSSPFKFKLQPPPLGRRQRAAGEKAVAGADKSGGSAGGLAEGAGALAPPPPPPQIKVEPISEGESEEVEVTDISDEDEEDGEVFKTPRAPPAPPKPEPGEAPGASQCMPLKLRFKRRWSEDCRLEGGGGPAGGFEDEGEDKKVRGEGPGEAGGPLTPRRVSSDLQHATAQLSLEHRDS
# In short: as §1
# ETV3L = molecular target: T4, ETV3L (Homo sapiens, UniProt Q6ZN32 1-361)
# T4 sequence: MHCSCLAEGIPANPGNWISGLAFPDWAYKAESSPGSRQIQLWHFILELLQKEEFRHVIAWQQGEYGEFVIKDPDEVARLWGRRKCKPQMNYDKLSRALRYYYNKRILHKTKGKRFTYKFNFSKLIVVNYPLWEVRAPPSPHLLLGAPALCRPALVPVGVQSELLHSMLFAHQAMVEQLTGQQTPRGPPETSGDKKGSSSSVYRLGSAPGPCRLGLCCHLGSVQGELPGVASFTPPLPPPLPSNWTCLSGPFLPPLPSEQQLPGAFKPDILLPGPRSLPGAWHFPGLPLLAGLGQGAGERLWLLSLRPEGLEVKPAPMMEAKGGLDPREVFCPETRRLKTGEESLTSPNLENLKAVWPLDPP
# In short: as §1
# ETS2 = molecular target: T5, ETS2 (Homo sapiens, UniProt P15036 1-469)
# T5 sequence: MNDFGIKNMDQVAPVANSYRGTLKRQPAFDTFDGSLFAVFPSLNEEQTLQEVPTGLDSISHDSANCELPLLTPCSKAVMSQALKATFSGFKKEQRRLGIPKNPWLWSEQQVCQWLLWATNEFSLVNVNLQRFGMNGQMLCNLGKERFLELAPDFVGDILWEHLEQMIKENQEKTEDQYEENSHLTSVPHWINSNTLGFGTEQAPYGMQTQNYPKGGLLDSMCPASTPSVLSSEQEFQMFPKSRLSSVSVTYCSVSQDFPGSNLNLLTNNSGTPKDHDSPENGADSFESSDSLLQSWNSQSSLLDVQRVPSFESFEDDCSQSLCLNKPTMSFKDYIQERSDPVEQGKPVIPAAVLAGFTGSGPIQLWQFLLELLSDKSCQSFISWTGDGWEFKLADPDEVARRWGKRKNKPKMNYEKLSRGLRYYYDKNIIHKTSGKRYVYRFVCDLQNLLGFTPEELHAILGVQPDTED
# In short: as §1
# ETV7 = molecular target: T6, ETV7 (Homo sapiens, UniProt Q9Y603 1-341)
# T6 sequence: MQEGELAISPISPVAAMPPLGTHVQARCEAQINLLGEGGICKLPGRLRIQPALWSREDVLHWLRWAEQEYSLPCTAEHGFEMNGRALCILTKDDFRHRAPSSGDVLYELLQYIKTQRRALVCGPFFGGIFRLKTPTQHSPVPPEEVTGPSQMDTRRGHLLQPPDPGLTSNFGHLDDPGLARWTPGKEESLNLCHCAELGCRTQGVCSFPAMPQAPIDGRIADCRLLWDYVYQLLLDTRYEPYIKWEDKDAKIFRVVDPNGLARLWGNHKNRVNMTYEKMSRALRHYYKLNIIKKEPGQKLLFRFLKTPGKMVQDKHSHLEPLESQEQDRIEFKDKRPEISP
# In short: as §1
# ELF5 = molecular target: T7, ELF5 (Homo sapiens, UniProt Q9UKW6-2 1-255)
# T7 sequence: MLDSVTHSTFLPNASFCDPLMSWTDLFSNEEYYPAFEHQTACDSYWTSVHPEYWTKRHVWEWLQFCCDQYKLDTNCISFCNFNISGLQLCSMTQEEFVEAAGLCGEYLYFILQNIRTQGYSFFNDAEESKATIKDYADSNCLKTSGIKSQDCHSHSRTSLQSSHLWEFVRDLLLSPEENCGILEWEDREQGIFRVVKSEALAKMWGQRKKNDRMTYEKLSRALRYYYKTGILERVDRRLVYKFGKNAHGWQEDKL
# In short: as §1
# ETV3 = molecular target: T8, ETV3 (Homo sapiens, UniProt P41162-2 1-143)
# T8 sequence: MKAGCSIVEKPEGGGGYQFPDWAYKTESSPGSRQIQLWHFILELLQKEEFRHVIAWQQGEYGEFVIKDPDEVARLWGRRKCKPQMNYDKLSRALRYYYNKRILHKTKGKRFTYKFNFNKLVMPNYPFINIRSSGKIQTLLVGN
# In short: as §1
# ETV6 = ETV6 (Homo sapiens, UniProt P41212 1-452)
# In short: as §1
# Chain of ETV1 (P50549 whole entry): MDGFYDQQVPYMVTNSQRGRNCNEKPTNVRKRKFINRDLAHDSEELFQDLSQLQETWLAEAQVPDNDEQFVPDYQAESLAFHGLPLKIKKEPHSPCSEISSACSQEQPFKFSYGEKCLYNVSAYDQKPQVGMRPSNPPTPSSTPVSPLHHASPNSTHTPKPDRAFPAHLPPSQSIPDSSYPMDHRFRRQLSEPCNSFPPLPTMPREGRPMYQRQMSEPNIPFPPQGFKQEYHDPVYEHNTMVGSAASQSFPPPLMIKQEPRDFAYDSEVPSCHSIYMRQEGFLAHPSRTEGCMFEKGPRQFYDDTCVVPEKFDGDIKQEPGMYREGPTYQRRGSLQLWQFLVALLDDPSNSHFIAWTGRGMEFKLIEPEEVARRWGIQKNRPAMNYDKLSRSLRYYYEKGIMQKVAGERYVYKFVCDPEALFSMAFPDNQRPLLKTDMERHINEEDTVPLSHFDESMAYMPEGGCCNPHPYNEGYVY
# Chain of ETV6 (P41212 whole entry): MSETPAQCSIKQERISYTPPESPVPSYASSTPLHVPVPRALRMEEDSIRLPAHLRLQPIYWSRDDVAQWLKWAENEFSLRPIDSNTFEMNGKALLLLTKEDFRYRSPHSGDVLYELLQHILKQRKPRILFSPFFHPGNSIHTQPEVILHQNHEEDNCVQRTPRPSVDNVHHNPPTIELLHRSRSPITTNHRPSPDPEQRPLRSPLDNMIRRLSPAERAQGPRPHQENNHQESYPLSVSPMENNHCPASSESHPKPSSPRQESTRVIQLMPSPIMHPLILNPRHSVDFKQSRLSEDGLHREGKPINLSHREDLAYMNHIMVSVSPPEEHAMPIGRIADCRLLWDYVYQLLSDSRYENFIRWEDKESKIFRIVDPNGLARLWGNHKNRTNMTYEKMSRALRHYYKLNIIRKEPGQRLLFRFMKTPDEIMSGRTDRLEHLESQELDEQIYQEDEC
sequence,measurement,setting,value
GTTTGC,binding signal,ELK4,"1.17 fold enrichment (6-mer frequency, TF over GST control)"
same,binding signal,ELF3,"1.23 fold enrichment (6-mer frequency, TF over GST control)"
same,binding signal,ETV1,"1.14 fold enrichment (6-mer frequency, TF over GST control)"
same,binding signal,ERF,"1.1 fold enrichment (6-mer frequency, TF over GST control)"
same,binding signal,ETV3L,"1.05 fold enrichment (6-mer frequency, TF over GST control)"
same,binding signal,ETS2,"1.08 fold enrichment (6-mer frequency, TF over GST control)"
same,binding signal,ETV7,"1.01 fold enrichment (6-mer frequency, TF over GST control)"
same,binding signal,ELF5,"1.07 fold enrichment (6-mer frequency, TF over GST control)"
same,binding signal,ETV3,"1.1 fold enrichment (6-mer frequency, TF over GST control)"
same,binding signal,ETV6,"1.02 fold enrichment (6-mer frequency, TF over GST control)"
